# Test results taken from the supplement of paper PMC11732987, “Enantioselective OTUD7B fragment discovery through chemoproteomics screening and high-throughput optimisation” (Communications Chemistry, 2025).
# A number with no mark means an inactive call.
# Experiments:
# Assay in all cases: log2 ratio of Biotin-Ahx-Ub-VS probe labelling (fragment/DMSO); higher = less target engagement (more negative = stronger competition), active = hit call of the paper (q ≤ 0.05, log2 ratio ≤ -1)
# Conditions in all cases: compound concentration: 200 uM; treatment time: 3 h
# OTUD6B = target: T1, OTUD6B (UniProt Q8N6M0)
# T1 sequence (whole entry): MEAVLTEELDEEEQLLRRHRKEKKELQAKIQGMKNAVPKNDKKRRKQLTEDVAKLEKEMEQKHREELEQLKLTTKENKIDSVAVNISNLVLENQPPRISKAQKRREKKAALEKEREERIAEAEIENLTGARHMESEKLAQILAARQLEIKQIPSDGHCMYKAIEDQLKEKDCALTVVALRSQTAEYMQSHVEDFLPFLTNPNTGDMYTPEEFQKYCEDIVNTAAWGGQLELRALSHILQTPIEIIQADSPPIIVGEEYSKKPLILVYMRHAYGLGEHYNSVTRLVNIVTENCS
# In short: (§1)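 Lysate from HEK293T cells, 495 µg per sample in Tris/CHAPS/IGEPAL buffer with protease inhibitors, was treated for 3 h in triplicate with fragment at 200 µM or vehicle. Biotin-Ahx-Ub-VS was next added at 0.5 µM final for 1 h. The labelled DUBs were enriched with NeutrAvidin, digested with LysC and trypsin, and run by diaPASEF LC-MS/MS, with values given as average log2 fragment/vehicle ratios by unpaired t-test on global-median-normalised Spectronaut quantities of proteins with ≥2 unique peptides.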
# OTUD7B = target: T2, OTUD7B (UniProt Q6GQQ9)
# T2 sequence (whole entry): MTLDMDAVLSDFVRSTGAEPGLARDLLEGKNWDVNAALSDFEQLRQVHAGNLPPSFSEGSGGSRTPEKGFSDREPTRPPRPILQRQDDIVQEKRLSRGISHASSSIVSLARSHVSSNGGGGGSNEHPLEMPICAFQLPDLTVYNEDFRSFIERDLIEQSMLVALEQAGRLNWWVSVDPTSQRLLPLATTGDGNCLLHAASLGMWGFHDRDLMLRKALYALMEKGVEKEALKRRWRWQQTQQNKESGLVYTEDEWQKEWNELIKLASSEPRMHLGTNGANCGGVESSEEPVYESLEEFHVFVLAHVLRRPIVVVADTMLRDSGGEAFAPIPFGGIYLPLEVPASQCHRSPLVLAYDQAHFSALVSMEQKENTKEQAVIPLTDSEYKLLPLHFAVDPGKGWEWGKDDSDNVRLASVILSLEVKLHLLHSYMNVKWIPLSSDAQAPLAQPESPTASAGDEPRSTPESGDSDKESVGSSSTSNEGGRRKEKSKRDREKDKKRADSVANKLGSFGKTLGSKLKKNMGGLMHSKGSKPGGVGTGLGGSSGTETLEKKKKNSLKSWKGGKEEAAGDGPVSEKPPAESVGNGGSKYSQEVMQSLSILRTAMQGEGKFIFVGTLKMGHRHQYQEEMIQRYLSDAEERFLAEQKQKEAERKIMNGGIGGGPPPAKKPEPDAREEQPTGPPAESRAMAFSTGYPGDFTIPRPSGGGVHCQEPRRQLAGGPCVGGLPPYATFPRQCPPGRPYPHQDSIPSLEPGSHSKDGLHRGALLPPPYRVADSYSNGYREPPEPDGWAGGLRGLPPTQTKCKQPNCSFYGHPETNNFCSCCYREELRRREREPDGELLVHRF
# In short: as §1
# PRPF8 = PRPF8 (UniProt Q6P2Q9)
# In short: as §1
# PSMD7 = target: T3, PSMD7 (UniProt P51665)
# T3 sequence (whole entry): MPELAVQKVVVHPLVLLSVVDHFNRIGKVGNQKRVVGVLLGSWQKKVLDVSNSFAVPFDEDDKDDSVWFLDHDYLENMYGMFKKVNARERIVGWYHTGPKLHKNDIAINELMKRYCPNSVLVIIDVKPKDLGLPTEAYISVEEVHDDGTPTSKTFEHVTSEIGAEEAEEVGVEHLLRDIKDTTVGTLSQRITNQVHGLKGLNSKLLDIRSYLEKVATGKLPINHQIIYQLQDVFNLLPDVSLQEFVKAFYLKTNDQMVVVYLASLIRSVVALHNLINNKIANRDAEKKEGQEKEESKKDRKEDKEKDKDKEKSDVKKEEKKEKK
# In short: as §1
# UCHL1 = UCHL1 (UniProt P09936)
# In short: as §1
# UCHL3 = target: T4, UCHL3 (UniProt P15374)
# T4 sequence (whole entry): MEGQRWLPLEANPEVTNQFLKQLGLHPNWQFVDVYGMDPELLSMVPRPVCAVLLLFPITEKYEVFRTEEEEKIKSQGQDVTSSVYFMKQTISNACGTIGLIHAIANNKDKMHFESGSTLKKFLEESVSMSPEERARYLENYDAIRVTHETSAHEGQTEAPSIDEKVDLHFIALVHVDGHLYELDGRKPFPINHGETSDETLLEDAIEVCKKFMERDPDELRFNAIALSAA
# In short: as §1
# UCHL5 = target: T5, UCHL5 (UniProt Q9Y5K5)
# T5 sequence (whole entry): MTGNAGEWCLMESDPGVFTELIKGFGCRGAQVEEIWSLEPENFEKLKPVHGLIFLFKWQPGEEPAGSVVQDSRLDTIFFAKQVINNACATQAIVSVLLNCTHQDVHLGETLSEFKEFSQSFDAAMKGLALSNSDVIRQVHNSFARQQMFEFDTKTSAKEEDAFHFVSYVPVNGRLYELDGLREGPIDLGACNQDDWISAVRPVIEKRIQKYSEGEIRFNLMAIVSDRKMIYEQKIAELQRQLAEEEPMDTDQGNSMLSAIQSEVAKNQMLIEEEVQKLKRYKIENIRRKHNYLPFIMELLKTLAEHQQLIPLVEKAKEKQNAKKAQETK
# In short: as §1
# USP10 = USP10 (UniProt Q14694)
# In short: as §1
# USP15 = target: T6, USP15 (UniProt Q9Y4E8)
# T6 sequence (whole entry): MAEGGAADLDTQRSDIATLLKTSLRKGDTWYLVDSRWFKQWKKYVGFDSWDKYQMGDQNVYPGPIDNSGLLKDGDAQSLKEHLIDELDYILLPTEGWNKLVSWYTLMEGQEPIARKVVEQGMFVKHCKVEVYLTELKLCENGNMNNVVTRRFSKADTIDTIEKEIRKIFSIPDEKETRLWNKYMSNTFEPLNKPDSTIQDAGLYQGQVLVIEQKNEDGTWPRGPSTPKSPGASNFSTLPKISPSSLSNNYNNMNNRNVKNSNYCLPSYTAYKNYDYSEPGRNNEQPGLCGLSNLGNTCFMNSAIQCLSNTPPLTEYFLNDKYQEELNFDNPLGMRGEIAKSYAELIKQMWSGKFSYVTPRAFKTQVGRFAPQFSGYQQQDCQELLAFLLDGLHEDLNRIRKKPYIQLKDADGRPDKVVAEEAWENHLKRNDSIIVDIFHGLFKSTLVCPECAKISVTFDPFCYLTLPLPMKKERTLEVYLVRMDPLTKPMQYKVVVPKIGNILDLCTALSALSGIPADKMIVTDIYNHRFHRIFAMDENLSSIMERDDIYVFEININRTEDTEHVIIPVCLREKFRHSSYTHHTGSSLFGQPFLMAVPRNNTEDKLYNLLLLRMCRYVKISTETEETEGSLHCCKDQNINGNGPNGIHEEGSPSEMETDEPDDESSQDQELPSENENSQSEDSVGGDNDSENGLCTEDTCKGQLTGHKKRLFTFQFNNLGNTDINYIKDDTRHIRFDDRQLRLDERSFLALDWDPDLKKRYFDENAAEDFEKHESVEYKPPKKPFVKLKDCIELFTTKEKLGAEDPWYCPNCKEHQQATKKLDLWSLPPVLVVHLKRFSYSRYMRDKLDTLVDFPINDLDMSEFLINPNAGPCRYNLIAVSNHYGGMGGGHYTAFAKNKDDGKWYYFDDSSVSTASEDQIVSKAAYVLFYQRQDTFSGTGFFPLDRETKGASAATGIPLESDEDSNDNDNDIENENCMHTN
# In short: as §1
# USP16 = USP16 (UniProt Q9Y5T5)
# In short: as §1
# USP16, sequence (Q9Y5T5 whole entry, looked up): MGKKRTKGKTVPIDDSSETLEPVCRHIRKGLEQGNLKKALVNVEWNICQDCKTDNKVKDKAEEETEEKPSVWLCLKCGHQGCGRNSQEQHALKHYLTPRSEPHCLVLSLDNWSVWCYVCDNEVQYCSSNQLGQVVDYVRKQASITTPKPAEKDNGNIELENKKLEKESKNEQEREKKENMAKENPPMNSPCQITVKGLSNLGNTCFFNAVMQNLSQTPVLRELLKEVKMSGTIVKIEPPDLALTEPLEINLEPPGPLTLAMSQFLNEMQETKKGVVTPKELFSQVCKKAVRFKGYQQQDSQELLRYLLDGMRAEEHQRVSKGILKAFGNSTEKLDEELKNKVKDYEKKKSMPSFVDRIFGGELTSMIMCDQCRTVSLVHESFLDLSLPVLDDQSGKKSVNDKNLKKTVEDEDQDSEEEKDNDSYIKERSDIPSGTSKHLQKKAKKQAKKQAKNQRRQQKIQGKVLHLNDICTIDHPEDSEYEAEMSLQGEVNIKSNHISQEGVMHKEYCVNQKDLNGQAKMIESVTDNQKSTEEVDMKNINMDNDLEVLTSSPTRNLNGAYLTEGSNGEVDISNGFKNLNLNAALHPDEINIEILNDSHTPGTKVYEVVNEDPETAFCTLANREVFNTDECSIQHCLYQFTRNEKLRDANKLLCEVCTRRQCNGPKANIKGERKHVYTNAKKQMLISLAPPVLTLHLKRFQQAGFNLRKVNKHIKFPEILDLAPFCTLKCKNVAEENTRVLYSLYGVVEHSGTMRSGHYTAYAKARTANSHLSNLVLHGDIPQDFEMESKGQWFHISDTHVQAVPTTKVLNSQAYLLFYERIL
# UCHL1, sequence (P09936 whole entry, looked up): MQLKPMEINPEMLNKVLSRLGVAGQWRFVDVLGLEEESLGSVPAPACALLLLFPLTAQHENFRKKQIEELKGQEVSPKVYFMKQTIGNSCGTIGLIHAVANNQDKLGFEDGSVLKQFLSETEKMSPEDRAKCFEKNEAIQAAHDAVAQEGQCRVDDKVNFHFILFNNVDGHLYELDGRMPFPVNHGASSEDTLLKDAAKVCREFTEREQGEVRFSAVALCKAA
# USP10, sequence (Q14694 whole entry): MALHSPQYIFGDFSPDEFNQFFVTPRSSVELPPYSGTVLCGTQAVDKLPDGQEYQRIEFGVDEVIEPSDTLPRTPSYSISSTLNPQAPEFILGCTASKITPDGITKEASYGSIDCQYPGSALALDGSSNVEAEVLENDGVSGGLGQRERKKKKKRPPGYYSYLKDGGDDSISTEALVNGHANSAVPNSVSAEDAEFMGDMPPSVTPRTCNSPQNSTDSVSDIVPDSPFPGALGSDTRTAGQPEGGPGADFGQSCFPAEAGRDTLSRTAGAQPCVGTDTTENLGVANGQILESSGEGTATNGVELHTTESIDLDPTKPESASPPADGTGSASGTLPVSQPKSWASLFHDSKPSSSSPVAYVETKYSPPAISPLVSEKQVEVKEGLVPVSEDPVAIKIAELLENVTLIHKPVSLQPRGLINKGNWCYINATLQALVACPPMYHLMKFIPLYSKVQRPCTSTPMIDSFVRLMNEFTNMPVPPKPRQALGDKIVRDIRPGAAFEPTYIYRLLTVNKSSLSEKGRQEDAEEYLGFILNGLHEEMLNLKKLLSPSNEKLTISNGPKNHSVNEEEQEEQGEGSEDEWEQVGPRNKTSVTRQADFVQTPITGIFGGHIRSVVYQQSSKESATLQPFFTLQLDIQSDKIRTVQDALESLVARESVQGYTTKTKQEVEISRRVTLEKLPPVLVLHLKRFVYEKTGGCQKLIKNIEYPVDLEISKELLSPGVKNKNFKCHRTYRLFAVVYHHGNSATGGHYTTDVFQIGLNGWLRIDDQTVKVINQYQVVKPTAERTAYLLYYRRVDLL
compound,measurement,setting,value
Cc1ccccc1C1(CNC(=O)CCl)CCOCC1,log2 ratio of Biotin-Ahx-Ub-VS probe labelling,OTUD6B,-0.054
same,log2 ratio of Biotin-Ahx-Ub-VS probe labelling,OTUD7B,-0.293
same,log2 ratio of Biotin-Ahx-Ub-VS probe labelling,PRPF8,-0.0655
same,log2 ratio of Biotin-Ahx-Ub-VS probe labelling,PSMD7,-0.0606
same,log2 ratio of Biotin-Ahx-Ub-VS probe labelling,UCHL1,-1.45 (active)
same,log2 ratio of Biotin-Ahx-Ub-VS probe labelling,UCHL3,0.231
same,log2 ratio of Biotin-Ahx-Ub-VS probe labelling,UCHL5,-0.272
same,log2 ratio of Biotin-Ahx-Ub-VS probe labelling,USP10,-0.0236
same,log2 ratio of Biotin-Ahx-Ub-VS probe labelling,USP15,-0.102
same,log2 ratio of Biotin-Ahx-Ub-VS probe labelling,USP16,0.242
